Rows were chosen to be rich in hits. Some 13% of all compounds tested hit in one or more screens of this group.
G9a inh – qHTS Assay for Inhibitors of Histone Lysine Methyltransferase G9a | Potency, µM (series often up to 102 µM), for inactives: at the highest dose activity, negative = inhibition, actives largely listed as inhibitors | AID 504332, 2011 | Histone-lysine N-methyltransferase EHMT2 (Homo sapiens), Q96KQ7 | 350,000 compounds, 8.8% hits | G9a H3K9 monomethylation, AlphaScreen, 2 h; note: potency is the fitted concentration of half-maximal effect; % is set by controls: 0 for no effect and ±100 for the full control effect; nearly all actives have a fitted effect of over 75% in size
Target sequence (Q96KQ7 913-1193 limits assumed): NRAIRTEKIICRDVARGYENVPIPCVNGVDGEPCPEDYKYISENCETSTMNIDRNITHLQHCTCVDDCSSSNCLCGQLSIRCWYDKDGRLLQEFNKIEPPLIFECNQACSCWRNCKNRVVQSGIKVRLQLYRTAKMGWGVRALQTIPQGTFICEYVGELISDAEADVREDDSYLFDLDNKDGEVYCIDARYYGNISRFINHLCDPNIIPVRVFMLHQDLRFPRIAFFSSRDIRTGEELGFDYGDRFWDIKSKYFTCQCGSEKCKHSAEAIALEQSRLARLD
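AlphaScreen read-out: biotin-H3K9 peptide (500 nM) methylation by 20 nM enzyme with 20 uM SAM, 2 h at room temperature after 15 min compound preincubation; anti-monomethyl H3K9 antibody plus donor/acceptor beads, 10 min dark.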
miR-21 reporter – qHTS Assay for Modulators of miRNAs and/orActivators of miR-21. HeLa miR-21 FLuc reporter, luciferase, 48 h. Potency, µM (highest dose often 38.3 µM), without a hit: at the top dose activity change, positive = activation, hits mostly activators. 340,000 tested, under 10 active. AID 2288, 2010;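 note: % of control where 0% means no effect; miR-21 action dims this reporter so a rising signal means less miR-21 action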
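Luminescence from a firefly luciferase reporter carrying a miR-21 binding site downstream, stably expressed under a CMV promoter in HeLa cells that make miR-21 endogenously, reports miRNA modulation after 48 h compound exposure up to approximately 40uM final.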
Sfp inh – qHTS Assay for Inhibitors of Bacillus subtilis Sfp phosphopantetheinyl transferase (PPTase) | 4'-phosphopantetheinyl transferase ffp (Bacillus subtilis), Q9F4F7 | Biochemical Sfp PPTase activity, qHTS | Potency, µM, for inactives: largest response in the series, negative = inhibition, usual class: inhibitors | 310,000 compounds, 3.5% hits;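 note: the enzyme is Sfp with the accession as filed and its product quenches rhodamine fluorescence; potency is the fitted concentration of half-maximal effect; 0% = enzyme reaction without inhibitor and -100% = no enzyme wells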
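Fluorescence-quenching assay with 15 nM Sfp, 5 uM rhodamine-CoA and 12.5 uM BHQ-2-labelled ybbR peptide in pH 7.6 Hepes/MgCl2 buffer. Enzyme was pre-incubated with compound for 15 min at room temperature. Rate was taken from the 30-min fluorescence change (525/598 nm).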
Lamin A splicing – qHTS Assay for Modulators of Lamin A Splicing; 200,000 compounds, 0.01% hits; AID 1487, 2009; HeLa LMNA splicing GFP/RFP minigene ratio, 48 h; Potency, µM (doses to about 46.1 µM), for the others: at the top dose ratio change, negative = inhibition, most hits filed as inhibitors; active = well fitted inhibition curve with a large enough effect in the signal ratio, with a control signal flat, not every such curve was filed as active; inconclusive = small, poorly fitted or top-dose-only effect, or effect the other way, or a change in a side signal; the % refers to the signal ratio; note: potency is the fitted concentration of half-maximal effect; % is set by controls: 0 for no effect and ±100 for the full control effect
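S3 HeLa stable clones carrying a lamin A-EGFP splicing minigene plus DsRed2 were seeded at 600 cells/well in Opti-MEM with 2% FBS, pin-dosed and incubated 48 h at 37°C. Acumen cytometry (488 nm) gave the GFP/RFP total-intensity ratio.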
ALDH1A1 inh – qHTS Assay for Inhibitors of Aldehyde Dehydrogenase 1 (ALDH1A1). Aldehyde dehydrogenase 1A1 (Homo sapiens), P00352. Purified ALDH1A1, NADH fluorescence, propionaldehyde substrate. Potency, µM (doses to about 75.3 µM), without a hit: top-dose activity, negative = inhibition, most hits filed as inhibitors. 220,000 compounds, 7.3% hits; active = well fitted inhibition curve with a large enough effect, not every such curve was filed as active; inconclusive = small, poorly fitted or top-dose-only effect, or another doubt; inactive = no such curve, though single readings can be large or run the other way;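 note: potency is the fitted concentration of half-maximal effect; plate controls were no enzyme wells and a reference inhibitor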
JMJD2E inh – qHTS Assay for Inhibitors of Human Jumonji Domain Containing 2E (JMJD2E). Lysine-specific demethylase 4E (Homo sapiens), B2RXH2. JMJD2E catalytic domain, FDH-coupled NADH fluorescence (FDH is formaldehyde dehydrogenase). Potency, µM (doses to about 57.1 µM), for the others: at the top dose activity change, negative = inhibition, most hits filed as inhibitors. 230,000 compounds, 1.6% hits. AID 2147, 2009; active = well fitted inhibition curve with a large enough effect, not every such curve was filed as active; inconclusive = small, poorly fitted or top-dose-only effect, or another doubt; inactive = no such curve, though single readings can be large or run the other way;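 note: potency is the fitted concentration of half-maximal effect; 0% = wells with enzyme and -100% = buffer wells without enzyme; nearly all actives have a fitted effect of over 50% in size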
Target sequence (B2RXH2 1-337 limits assumed): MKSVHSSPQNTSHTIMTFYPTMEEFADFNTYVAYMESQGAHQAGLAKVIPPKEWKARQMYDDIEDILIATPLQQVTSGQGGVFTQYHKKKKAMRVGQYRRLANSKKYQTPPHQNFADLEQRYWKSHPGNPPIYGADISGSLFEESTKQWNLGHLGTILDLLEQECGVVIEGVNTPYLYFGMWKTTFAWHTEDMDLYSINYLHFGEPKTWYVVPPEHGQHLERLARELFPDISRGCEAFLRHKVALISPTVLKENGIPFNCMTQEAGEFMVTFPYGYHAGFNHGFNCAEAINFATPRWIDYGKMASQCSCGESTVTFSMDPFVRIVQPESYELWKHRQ
An asterisk follows results filed as active; [ ] = remark or other dose. Unless noted, calls come from the whole dose curve; as a rule, active = well fitted curve in the direction sought with a large enough effect; inconclusive = small, poorly fitted or top-dose-only effect, or another doubt; inactive = no such curve, though single readings can be large; an effect the other way counts as inactive or inconclusive.

`CCCCN(C)C(=O)c1ccc(S(=O)(=O)N2CCOCC2)cc1` gave G9a inh 0%[59 µM], miR-21 reporter -3%, Sfp inh 27%, Lamin A splicing -3%, ALDH1A1 inh inconclusive and JMJD2E inh 2%.
`COc1ccc(-c2nc(CNC(=O)NC3CCCCC3)c(C)o2)c(OC)c1` gave G9a inh -5%[12.7 µM], miR-21 reporter 4% and Lamin A splicing 12%[46 µM].
Screening COc1ccc(N=C2NC(=O)S/C2=C\c2ccc(N(C)C)cc2)cc1 returned G9a inh -42%[59 µM], miR-21 reporter -52%, Sfp inh -7%, Lamin A splicing -4%, ALDH1A1 inh -8% and JMJD2E inh 2%.
CN1CCN(S(=O)(=O)c2ccc(NC(=O)Cc3ccc([N+](=O)[O-])cc3)cc2)CC1 was read as G9a inh 11%, miR-21 reporter 0% and Sfp inh 8%.
Cc1ccc2c(cnn2C(=O)CCC(=O)NC2CCCCC2)c1 was read as G9a inh inconclusive, miR-21 reporter -4% and Sfp inh -6%.
CCN1CCN(C(CNS(=O)(=O)c2ccc(Cl)cc2)c2ccccc2)CC1 (stereo not drawn) was read as G9a inh 6%, miR-21 reporter -3% and Sfp inh 14%.
For Cc1cccc(OCC(=O)Nc2nonc2-c2ccc(Br)cc2)c1C the results were G9a inh -2%[59 µM] and miR-21 reporter 1%.
`CSc1nc(=NC(C)=O)ss1` gave G9a inh inconclusive, miR-21 reporter -41%, Sfp inh 4.5µM*, Lamin A splicing 13%, ALDH1A1 inh 1.8µM* and JMJD2E inh -6%.
`COc1ccc(CN2C(=O)c3cccnc3C2O)cc1` (stereo not drawn) gave G9a inh inconclusive, miR-21 reporter -2%, Sfp inh 8%, Lamin A splicing 10%, ALDH1A1 inh -8% and JMJD2E inh inconclusive.
For CCOC(=O)N1CCN(c2c(NCCOC)c(=O)c2=O)CC1 the results were G9a inh -64%, miR-21 reporter -1%, Sfp inh 4%, Lamin A splicing 6%, ALDH1A1 inh 32µM* and JMJD2E inh -20%.
For Cc1cc(C(=O)CCl)c(C)n1CCc1ccc(F)cc1 the results were G9a inh -8%, miR-21 reporter 26%, Sfp inh -4%, ALDH1A1 inh 0.4µM* and JMJD2E inh 7%.
For COc1ccc(OC)c(NC2=C(c3ccccc3)C(=O)c3ccccc32)c1 the results were G9a inh 11µM* and miR-21 reporter 26%.
`CC(=O)NCC(=O)OCC(=O)Nc1ccc(C(C)=O)cc1` gave G9a inh -4%[59 µM], miR-21 reporter -5%, Sfp inh 10%, Lamin A splicing 8%, ALDH1A1 inh 22µM* and JMJD2E inh -21%.
CCCCC(=O)Nc1cc(Cl)ccc1C(=O)O was read as G9a inh 25µM*, miR-21 reporter -1%, Sfp inh 10%, Lamin A splicing -9%[46 µM], ALDH1A1 inh inconclusive and JMJD2E inh inconclusive.
CC(C)N1CCc2c(sc(NC(=O)CCc3ccccc3)c2C(N)=O)C1 was read as G9a inh 45µM*, miR-21 reporter -1%, Sfp inh -15%, ALDH1A1 inh inconclusive and JMJD2E inh 2%.
CN(CC(=O)Nc1ccc(Cl)c(Cl)c1)C1CCCCC1 was read as G9a inh 22µM*, miR-21 reporter 5% and Sfp inh -21%.
Cc1ccc(C)c(S(=O)(=O)NCC(c2ccco2)S(=O)(=O)c2ccc(F)cc2)c1 (stereo not drawn) was read as G9a inh 7%[59 µM], miR-21 reporter inconclusive and Lamin A splicing -5%[46 µM].
CCN(CC)c1ccc(NC(=O)C2CCN(S(=O)(=O)c3c(C)noc3/C=C/c3ccccc3F)CC2)c(C)c1 was read as G9a inh -50%[59 µM], miR-21 reporter 4% and Lamin A splicing -13%[46 µM].
`O=C(c1ccc2c(=O)n(Cc3ccc(Cl)cc3)c(=S)[nH]c2c1)N1CCOCC1` gave G9a inh 6%, miR-21 reporter 3% and Sfp inh 0%.
For COC(=O)c1ccc(COc2ccccc2/C=N/Nc2cccc(C(=O)O)c2)cc1 the results were G9a inh 25µM*, miR-21 reporter -28%, Sfp inh 1%, Lamin A splicing -28%[46 µM], ALDH1A1 inh inconclusive and JMJD2E inh -20%.
CCCCN(C)CCOc1ccccc1OCC was read as G9a inh 3.5µM*, miR-21 reporter -5%, Sfp inh 6%, Lamin A splicing -1%, ALDH1A1 inh 1% and JMJD2E inh -1%.
For OCCN1CCN(C(=S)c2ccc(Cl)cc2)CC1 the results were G9a inh inconclusive, miR-21 reporter -5%, Sfp inh -78%, Lamin A splicing -13%, ALDH1A1 inh 16µM* and JMJD2E inh -1%.
`CSc1n[nH]c(=O)n1-c1cccc(Cl)c1` gave G9a inh 11%, miR-21 reporter -10%, Sfp inh 8% and JMJD2E inh 3%.
CCOCCCNC(=S)NCCNc1nc2c(C)cccc2cc1C#N was read as G9a inh -49%[59 µM], miR-21 reporter 15%, Sfp inh 50µM*, Lamin A splicing -18%, ALDH1A1 inh inconclusive and JMJD2E inh -3%.
For CCCNC(=O)C(Cc1ccc(F)cc1)NC(=O)c1ccccc1 (stereo not drawn) the results were G9a inh 7%[0.501 µM].
`CN(C)c1ccc(NC(=O)CN2C(=O)CC(c3ccccc3)=Nc3ccccc32)cc1` gave G9a inh 2µM*, miR-21 reporter 0%, Sfp inh 5%, Lamin A splicing -6%, ALDH1A1 inh 3% and JMJD2E inh 2%.

Source: PubChem
